The values that follow come from PubChem BioAssay (NCATS).

Structures are written as SMILES. Results filed as inconclusive are left out. Active and inactive are the calls of the source. Calls follow the shape of the dose curve; as a rule, active = well fitted inhibition curve with a large enough effect; inconclusive = small, poorly fitted or top-dose-only effect; inactive = flat fitted curve, though single readings scatter. Where a SMILES comes first, the peptide text is derived from it.
% is scaled to controls: 0 for no effect and ±100 for the full control effect.

This assay can be described thus: P-glycoprotein substrates identified in KB-8-5-11 adenocarcinoma cell line, qHTS therapeutic library screen (AID 1346987). Also: nearly all actives have a fitted effect of over 65% in size. The settings on record: KB-8-5-11 (P-gp overexpressing) viability, CellTiter-Glo, 72 h; series mostly up to 44.5 µM; activity change, negative = cytotoxicity: at the top concentration. The source says: The ATP-binding cassette transporters P-glycoprotein (P-gp) is known to limit brain penetration of many chemotherapy drugs. […] As such, we developed a high-throughput screen (HTS) to identify substrates of P-gp from a series of chemical libraries including the National Center for Advancing Translational Sciences Pharmaceutical Collection NPC, 2,816 compounds), testing a total of 10,804 compounds, most of which have known mechanisms of action. We used the CellTiter-Glo viability assay to test library compounds against the parental KB-3-1 human cervical adenocarcinoma cell line and the colchicine-selected sub-line KB-8-5-11 that over-expresses P-gp. KB-8-5-11 cells were also tested in the presence of a P-gp inhibitor (tariquidar) to assess reversability of transporter-mediated resistance. Of the tested compounds, a total of 90 P-gp substrates were identified including 55 newly identified P-gp substrates. Substrates were confirmed using an orthogonal killing assay against HEK-293 cells transfected with P-gp. As exemplars, we confirmed that […] (cyclin-dependent kinase inhibitor); AT9283, (Janus kinase 2/3 inhibitor); ispinesib (kinesin spindle protein inhibitor); gedatolisib (PKI-587, phosphoinositide 3-kinase/mammalian target of rampamycin inhibitor); GSK-690693 (AKT inhibitor); and KW-2478 (heat shock protein 90 inhibitor) were substrates , and direct ATPase stimulation was assessed. ABCG2 was also found to confer high levels of resistance to AT9283, GSK-690693 and gedatolisib, while ispinesib, AT7519 and KW-2478 were weaker substrates.
The HeLa derivative cell line, KB-3-1, and its colchicine-selected, P-gp-overexpressing subline, KB-8-5-11 were maintained in DMEM with 10% FCS and Pen/Strep with glutamine at 37 degree C in 5% CO2. For KB-8-5-11 cells, colchicine was added to the medium at a concentration of 100 ng/mL. HEK-293 cells transfected with empty vector (pcDNA) or vector containing human ABCB1 (MDR-19) or ABCG2 (R-5) have been described previously (Robey, Lin, Qiu, Chan & Bates, 2011) and were maintained in EMEM supplemented with 10% FCS, Pen/Strep and glutamine with 2 mg/ml G418 to select for the expression of the transporter. Cultures were confirmed to be free of mycoplasma infection using the MycoAlert Mycoplasma Detection Kit (Lonza, Walkersville, MD). For the screen, assay medium was identical to culture medium except for KB-8-5-11 where colchicine was excluded from the medium.
All cell lines were plated into 1536-well plates at 500 cells/well in 5 uL media. Compounds were then pinned in dose-response using a 1536-head pin tool (Kalypsis, San Diego, CA) and plates were incubated at 37 degree C in 5% CO2 for an additional 72 h. CellTiter-Glo reagent (Promega) was dispensed into the wells, incubated for 5 min and luminescence was read on a ViewLux instrument (Perkin-Elmer). Cytotoxic compounds were defined as those that yielded a curve class of -1.1, -1.2, -2.1, -2.2, -2.3, or -2.4, a maximum response of >50% and an AC50 of < 10 uM. Cherry-picked hits from screening analysis were tested with both the KB pair of cell lines, and the pcDNA (empty vector control) and MDR-19 (P-gp overexpressing) pair were tested, in the absence and presence of tariquidar.
Turning to `C/C(=C\CO)CC/C=C(\C)C(=O)O[C@@H]1O[C@H](CO)[C@@H](O)[C@H](O)[C@H]1O`, the outcome was inactive. In the case of `COc1cc2c(c(OC)c1O)C(c1ccc(O)cc1)C1C(=O)OC3C(COC(=O)C1=C2)OC(CO)(OC1OC(COC(=O)/C=C/c2ccc(OC4OC(C)C(O)C(O)C4O)cc2)C(O)C(O)C1O)C3O` (stereo not given), the activity change, negative = cytotoxicity is 2.8% [at 9.29 µM] (inactive). For `C=CC1(C)CC2CCC3C(C)(C(=O)O)CCCC3(C)C2=CC1=O` (stereo not given), the outcome was inactive.

Turning to `C/C=C1/CC2C(=O)Nc3cc(O)c(OC)cc3C(=O)N2C1` (stereo not given), the compound was called inactive.

On to `C/C(=C\C1CCC(C)C2CCC3(C)OC123)C(=O)O` (stereo not given), for which the “activity change, negative = cytotoxicity” value is 3.55% (inactive). Take `COc1cc(O)c(C(=O)O)c(CCc2ccccc2)c1`: the result was inactive. Turning to `CC(C)C1NC(=O)C2CCCN2C1=O` (stereo not given), the “activity change, negative = cytotoxicity” value is 1.69% (inactive). Regarding `O=C(OC[C@H]1O[C@H](O[C@H]2CO[C@H](CO)[C@@H](O)[C@@H]2O)[C@H](O)[C@@H](O)[C@H]1O)c1ccccc1`, the “activity change, negative = cytotoxicity” value is 1.51% [at 17.3 µM] (inactive). For the compound `O=C(Cc1ccc(Cl)cc1)Nc1cnccc1C(=O)O`, the result was inactive. For `CSC(=O)OCC1=C[C@@H]2OC(=O)C3=CO[C@@H](O[C@@H]4O[C@H](CO)[C@@H](O)[C@H](O)[C@H]4O)[C@H]1[C@@H]32`, the “activity change, negative = cytotoxicity” value was 5.33% [at 17.3 µM] (inactive). As for `C=C1C(O)CCC2(C)CC3(OC)OC(=O)C(C)=C3CC12` (stereo not given), the outcome was inactive.

As for `COc1ccnc2[nH]cc(C(=O)C(=O)N3CCN(C(=O)c4ccccc4)CC3C)c12` (stereo not given), the compound was called inactive.

Consider `C/C(=C\CC/C(C)=C/CC[C@]1(C)CCc2cc(O)cc(C)c2O1)CC/C=C(\C)C(=O)O`, for which the “activity change, negative = cytotoxicity” value is 2.58% [at 17.3 µM] (inactive). With `COc1cccc(OC)c1-c1cc(C(=O)N[C@@H](CC(C)C)C(=O)O)nn1-c1ccnc2cc(Cl)ccc12`, the outcome was inactive.

For the compound `CC1(C)Oc2ncnc(N)c2N=C1c1ccc(C2CCC(CC(=O)O)CC2)cc1` (stereo not given), the “activity change, negative = cytotoxicity” value is -13.5% (inactive). Consider `CC(=O)O[C@@H]1C(O)C[C@@]2(C)C(CC[C@@H](C)C23Cc2c(O)cc4c(c2O3)CNC4=O)C1(C)C` (stereo not given in full), for which the “outcome” value was “inactive [at 17.3 µM]”.

For the compound `C=CCc1cc(OC)c(OC(C)C(O)c2ccc(O)c(OC)c2)c(OC)c1` (stereo not given), the “activity change, negative = cytotoxicity” value is -11.9% (inactive).

Regarding `C[C@H]1[C@@H](O)[C@H](O)C2[C@]3(C)C([C@@H](O)[C@H]4OC(=O)[C@@H]1[C@@]24C)[C@](C)(O)C=C[C@H]3O[C@@H]1O[C@H](CO)[C@@H](O)[C@H](O)[C@H]1O` (stereo not given in full), the “activity change, negative = cytotoxicity” value is 9.72% [at 17.3 µM] (inactive).

Take `C=C1CC/C=C(/C(=O)O)CCC2C1CC2(C)C` (stereo not given): the call was inactive. Regarding `CC(=O)NC(Cc1ccccc1)C(=O)NC(C(=O)O)C(C)C` (stereo not drawn) (Ac-Phe-Val-OH; configuration not given here), the “activity change, negative = cytotoxicity” value is 3.63% (inactive). In the case of `CC(C)=CCc1cc(O[C@@H]2O[C@H](CO[C@@H]3OC[C@](O)(CO)[C@H]3O)[C@@H](O)[C@H](O)[C@H]2O)ccc1O`, the “outcome” value is “inactive [at 17.3 µM]”. Same read-out and setting: to `C=C1C[C@@]2(O)O[C@@]3(C[C@H]2C(C)C)[C@@H](C)CC[C@@H]13` belongs “inactive”. On the same count and under the same terms, for `C[C@@H]1O[C@@H](O[C@H]2[C@H](Oc3cc(O)c(C(=O)CCc4ccc(O)cc4)c(O)c3)O[C@H](CO)[C@@H](O)[C@@H]2O)[C@H](O)[C@H](O)[C@H]1O` the value was “inactive”. Take `CC1OC(OC2C(OC(=O)[C@]34CCC(C)(C)C[C@H]3C3=CCC5[C@@]6(C)CC[C@H](OC7OC(C(=O)O)C(O)C(O)C7O)C(C)(C)C6CC[C@@]5(C)[C@]3(C)CC4O)OC(CO)C2O)C(O)C(O)C1OC1OCC(O)C(O)C1O` (stereo not given in full): the activity change, negative = cytotoxicity was 7.83% [at 9.29 µM] (inactive). For `COC(=O)C1=COC(O[C@@H]2O[C@H](COC(=O)/C=C/c3ccc(O)cc3)[C@@H](O)[C@H](O)[C@H]2O)C2C(CO)=CCC12` (stereo not given in full), the “outcome” value was “inactive [at 17.3 µM]”.

In the case of `OC[C@H]1O[C@@H](OCc2ccccc2)[C@H](O[C@@H]2OC[C@@H](O)[C@H](O)[C@H]2O)[C@@H](O)[C@@H]1O`, the “outcome” value is “inactive [at 17.3 µM]”. `C/C=C/C=C/C(O)=C1/C(=O)[C@]2(C)C3/C(=C(O)/C=C/C=C/C)C(=O)C4(C)C1[C@]1(C)O[C@@]4(O)[C@@]3(C)O[C@@]12O`: the “outcome” value was “inactive [at 17.3 µM]”. For `COc1ccc(N2CCN(CCCNC(=O)Cn3c(=O)c4cccn4c4c(C)ccnc43)CC2)cc1`, the “activity change, negative = cytotoxicity” value is -13.1% (inactive). The same measure, in the same setting: for `CC[C@@H]1[C@H]2CCCCN3C(=O)C[C@H]([C@@H]4[C@H]1OC(=O)[C@H]4C)[C@@H]23` the value was 6.73% (inactive); for `CN1CCCC1Cc1c[nH]c2ccc(CCS(=O)(=O)c3ccccc3)cc12` (stereo not given), -18.3% (inactive); for `COC(=O)C(CC1(OC(=O)C(C)C)c2ccccc2N2C(=O)C(C)(C)N(O)C21)n1cnc2ccccc2c1=O` (stereo not given), -6.25% [at 17.3 µM] (inactive). Regarding `C[C@@H]1O[C@@H](O[C@H]2[C@H](O[C@H]3[C@H](O[C@H]4CC[C@@]5(C)C(CC[C@]6(C)C5CC=C5[C@@H]7CC(C)(C)C[C@@H](O)[C@]7(C)CC[C@]56C)[C@@]4(C)CO)O[C@H](C(=O)O)[C@@H](O)[C@@H]3O)O[C@H](C(=O)O)[C@H](O)[C@@H]2O)[C@H](O)[C@H](O)[C@H]1O` (stereo not given in full), the outcome was “inactive [at 9.29 µM]”.

Regarding `CC(=O)OCC1=C[C@@H]2OC(=O)C3=CO[C@@H](O[C@@H]4O[C@H](CO)[C@@H](O)[C@H](O)[C@H]4O)[C@H]1[C@@H]32`, the “activity change, negative = cytotoxicity” value is 5.71% [at 17.3 µM] (inactive). For the compound `CC1(C)O[C@H]2CC(=O)OC[C@@]23C1=C(O)C(=O)[C@]1(C)C3CC[C@@]2(C)[C@H](c3ccoc3)OC(=O)[C@H]3O[C@]321` (stereo not given in full), the “activity change, negative = cytotoxicity” value was 7.55% [at 17.3 µM] (inactive). Take `N=C(N)c1ccc2nc(-c3cc(CC(=O)NC(CC(=O)O)C(=O)O)cc(-c4cc(S(N)(=O)=O)ccc4O)c3O)[nH]c2c1` (stereo not given): the outcome was inactive. As to `FC(F)(F)Oc1ccc(-c2ccc3nnc(C(F)(F)F)n3c2)cc1`, the “activity change, negative = cytotoxicity” value is -16.8% (inactive). Same read-out and setting: to `COc1cc(Cc2cnc(N)nc2N)c(C(C)C)cc1OC` belongs 4.26% (inactive).

On to `O=C(O)CCc1ccc(NCc2cccc3c2CCCN3CCOc2ccccc2)cc1F`, for which the “activity change, negative = cytotoxicity” value is 4.86% (inactive). The same measure, in the same setting: for `O=C(O)CC(CCc1ccccc1)OC1OC(CO)C(O)C(O)C1O` (stereo not given) the value was 7.29% (inactive).

Take `CC(=O)OC1CC2(C)C(CCC(C)C23Cc2c(O)cc4c(c2O3)CNC4=O)C(C)(C)C1O` (stereo not given): the “outcome” value was “inactive [at 17.3 µM]”.
